PubChem BioAssay AID602188 (Broad Institute, 2012)
Measured potencies and affinities stand elsewhere. Inconclusive results are not listed. Unmarked numbers belong to inactive results.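 Rule for the calls: active = compounds whose fitted curve lowers viable cell signal, with half-maximal concentration at most twice the top tested dose; inconclusive = flat curve showing 30 to 70% toxicity, or poor fit; inactive = the rest.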

Experiment: NIH-3T3 fibroblast cytotoxicity, dose response, cytotoxicity control for antifungal single agent project, cell-based, Alamar Blue, dry powder (AID 602188)
Conditions: NIH-3T3 fibroblast viability, Alamar Blue fluorescence, 48 h; series mostly up to 26 µM; activity change, negative = toxicity: at the top concentration

Compound | activity change, negative = toxicity [%]
CCOC(=O)N1C(=O)C2(CCCCC2)N(c2ccc(C)cc2)C1=S | -30.9
O=C(Nc1nc(-c2ccccc2)cs1)c1ccc(Br)s1 | -12.8
O=C(Nc1nc(-c2ccc3c(c2)CCCC3)cs1)c1ccccc1 | -19.8
NC(=O)c1cccc(C(=O)Nc2nc(-c3ccc4c(c3)CCCC4)cs2)c1 | 1.26
